Test results as given in PubChem BioAssay.
Active and inactive are the calls of the source. Unless noted, how the calls were made is not given here.

Key:
[1] = resazurin metabolic signal in HepG2 cells – cell-based, resazurin fluorescence, 24 h, PK04 Diversity Set, profiling panel (AID 1172); details: HepG2 viability, higher = more signal
[2] = budding yeast growth changes without added modifier – OD600, strain BY4716, 24 h, basal condition, primary screen (AID 1173); details: S. cerevisiae BY4716 growth, OD600, 24 h; higher = more signal, called active from +8 up or from −8 down
[3] = viability profiling in MM1S myeloma cells – cell-based, resazurin fluorescence, basal, 24 h, PK04 Diversity Set, profiling panel (AID 1174); details: higher = more signal, called active from +8 up or from −8 down;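 further: MM1S multiple myeloma cell line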
[4] = molecular target: Dihydroorotate dehydrogenase (quinone), mitochondrial (Plasmodium falciparum (isolate 3D7)) (UniProt Q08210); experiment: inhibition of P. falciparum DHODH – biochemical, C-terminal His tag, absorbance 600 nm, primary screen (AID 1175); details: PfDHODH enzyme, DCIP absorbance 600 nm; higher = more signal, called active from +8 up or from −8 down;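 further: recombinant parasite enzyme with a five histidine tag at its C terminus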
[5] = inhibition of PAO1 biofilm formation – strain PAO1, LB-PBS medium, absorbance 600 nm, primary screen (AID 1176); details: P. aeruginosa PAO1 growth/biofilm, A600, 12 h; higher = more signal
[6] = growth modulation of vineyard yeast isolate – strain RM11-1a, OD600, basal, 24 h, primary screen (AID 1177);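 further: cultures grown under basal conditions with no added stressor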; details: S. cerevisiae RM11-1a growth, OD600, 24 h; higher = more signal, called active from +8 up or from −8 down
[7] = growth of efflux-deficient E. coli DRC39 – strain DRC39, OD650, 24 h, E. coli filamentation inducers, primary screen (AID 1178);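 further: growth measured as culture turbidity by optical density at 650 nm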; details: E. coli DRC39 acrAB, higher = more signal, called active from +8 up or from −8 down
[8] = growth of efflux-deficient E. coli DRC39 – strain DRC39, OD650, 48 h, E. coli filamentation inducers, primary screen (AID 1179);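 further: screen aims at cell division blockers that make cells filament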; details: E. coli DRC39 delta-acrAB growth, higher = more signal, called active from +8 up or from −8 down
[9] = viability profiling in RPMI8226 myeloma cells – cell-based, resazurin fluorescence, basal, 24 h, PK04 Diversity Set, profiling panel (AID 1180); details: higher = more signal;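 further: RPMI8826 multiple myeloma cell line at 5000 cells per well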
[10] = molecular target: E3 ubiquitin-protein ligase XIAP (Homo sapiens) (UniProt P98170); experiment: small molecules binding XIAP protein – biophysical, small-molecule microarray, fluorescence 635 nm, primary screen (AID 1181); details: higher = more signal;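 further: score merges 667 nm emission and signal to noise over triplicate slides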
[11] = test system: XIP peptide (Xip251-270) binding; experiment: XIP fragment 251-270 binding compounds – biochemical, small-molecule microarray, fluorescence 635/667 nm, 0.1 µg/mL protein, primary screen (AID 1182); details: fluorescent protein binding, 635 nm, higher = more signal, called active from +8 up or from −8 down
[12] = test system: XIP peptide (Xip251-270); experiment: compounds binding XIP fragment 251-270 – biochemical, small-molecule microarray, fluorescence 635/667 nm, 0.5 µg/mL protein, primary screen (AID 1183); details: fluorescence 635 nm, higher = more signal
[13] = blood-stage malaria parasite viability loss – strain 3D7, DAPI fluorescence, 100 nL, primary screen (AID 1184);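 further: parasites grown inside human red blood cells in medium with human serum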; details: P. falciparum 3D7 growth, 3 d, higher = more signal
[14] = molecular target: Homeobox protein Hox-A13 (Mus musculus) (UniProt Q62424); experiment: disruptors of Hoxa13 oligonucleotide interaction – biochemical, fluorescence polarization, labeled oligonucleotide, primary screen (AID 1185); details: Hoxa13:DNA binding, 15 min, higher = more signal, called active from +8 up or from −8 down
[15] = blockers of DNA damage checkpoint Chk1 activation – imaging, HeLa, hydroxyurea, phospho-Chk1 antibody, percent positive cells, primary screen (AID 1186); details: hydroxyurea-induced phospho-Chk1 immunofluorescence imaging, higher = more signal
[16] = blockers of DNA damage checkpoint Chk1 activation – imaging, HeLa, hydroxyurea, phospho-Chk1 nuclear intensity, primary screen (AID 1187); details: hydroxyurea-induced phospho-Chk1 immunofluorescence imaging, higher = more signal

E3 ubiquitin-protein ligase XIAP (Homo sapiens), sequence (P98170 whole entry, looked up, the tested form may be a part): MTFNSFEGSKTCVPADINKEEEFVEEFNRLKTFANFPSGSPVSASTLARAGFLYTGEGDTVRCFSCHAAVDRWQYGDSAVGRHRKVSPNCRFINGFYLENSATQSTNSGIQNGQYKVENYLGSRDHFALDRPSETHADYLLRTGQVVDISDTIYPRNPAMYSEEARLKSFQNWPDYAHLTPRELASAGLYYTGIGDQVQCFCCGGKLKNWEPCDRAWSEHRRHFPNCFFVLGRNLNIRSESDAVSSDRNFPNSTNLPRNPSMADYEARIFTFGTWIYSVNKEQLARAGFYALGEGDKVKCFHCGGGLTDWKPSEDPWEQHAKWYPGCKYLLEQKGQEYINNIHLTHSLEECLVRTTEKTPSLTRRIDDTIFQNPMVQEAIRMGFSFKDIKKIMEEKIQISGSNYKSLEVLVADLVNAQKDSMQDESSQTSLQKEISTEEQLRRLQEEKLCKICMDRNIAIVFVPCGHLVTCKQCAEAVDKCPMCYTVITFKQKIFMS
Dihydroorotate dehydrogenase (quinone), mitochondrial (Plasmodium falciparum (isolate 3D7)), sequence (Q08210 whole entry, looked up): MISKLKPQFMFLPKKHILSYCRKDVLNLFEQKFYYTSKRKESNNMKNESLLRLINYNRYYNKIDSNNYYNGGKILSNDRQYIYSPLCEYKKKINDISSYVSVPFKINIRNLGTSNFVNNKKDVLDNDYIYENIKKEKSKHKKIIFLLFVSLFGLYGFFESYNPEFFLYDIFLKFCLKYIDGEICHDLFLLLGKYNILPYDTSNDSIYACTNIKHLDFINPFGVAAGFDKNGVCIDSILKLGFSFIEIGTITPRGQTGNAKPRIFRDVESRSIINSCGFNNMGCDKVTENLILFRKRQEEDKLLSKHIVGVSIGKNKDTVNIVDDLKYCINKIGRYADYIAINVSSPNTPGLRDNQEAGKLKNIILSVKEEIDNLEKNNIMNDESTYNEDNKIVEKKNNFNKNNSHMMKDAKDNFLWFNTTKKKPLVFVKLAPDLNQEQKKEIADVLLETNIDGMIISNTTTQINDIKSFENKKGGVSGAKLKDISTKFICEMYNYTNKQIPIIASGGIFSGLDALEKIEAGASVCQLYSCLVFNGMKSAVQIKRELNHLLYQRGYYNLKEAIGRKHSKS
Homeobox protein Hox-A13 (Mus musculus), sequence (Q62424 whole entry, looked up): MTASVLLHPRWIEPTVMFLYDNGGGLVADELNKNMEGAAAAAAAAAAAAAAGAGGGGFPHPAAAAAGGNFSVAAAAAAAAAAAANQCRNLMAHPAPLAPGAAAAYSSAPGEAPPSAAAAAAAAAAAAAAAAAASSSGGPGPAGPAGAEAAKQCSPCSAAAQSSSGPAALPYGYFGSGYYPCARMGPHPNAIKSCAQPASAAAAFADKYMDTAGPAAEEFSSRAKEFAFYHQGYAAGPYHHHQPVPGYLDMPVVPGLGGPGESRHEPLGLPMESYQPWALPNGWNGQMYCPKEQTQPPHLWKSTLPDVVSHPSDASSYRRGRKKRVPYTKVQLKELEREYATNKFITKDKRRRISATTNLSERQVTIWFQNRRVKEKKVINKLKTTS

SMILES	z-score [1]	z-score [2]	z-score [3]	composite z-score [4]	z-score [5]	z-score [6]	z-score [7]	z-score [8]	z-score [9]	composite z-score [10]	composite z-score [11]	composite z-score [12]	z-score [13]	z-score [14]	z-score [15]	z-score [16]
CCOC(=O)[C@H]1C/C=C/C[C@H](C(=O)OCC)C(=O)O[C@H]2[C@@H](OC)O[C@H](CO)[C@@H](OC(=O)Nc3ccc(OC)cc3)[C@@H]2OC1=O	-1.45	-0.0211 (inactive)	-2.07 (inactive)	0.214 (inactive)	0.979 (inactive)	0.864 (inactive)	0.391 (inactive)	1.25 (inactive)	-1.08	0.191	0.568 (inactive)	0.601	-1.71	-0.589 (inactive)	0.178 (inactive)	0.395 (inactive)
COCCCNC(=O)[C@]1(Cc2ccccc2N=[N+]=[N-])N=C(c2ccc(OCCCO)cc2)O[C@@H]1c1ccccc1N=[N+]=[N-]	-2.52	0.298 (inactive)	-3 (inactive)	-0.282 (inactive)	1.07 (inactive)	0.315 (inactive)	0.342 (inactive)	-0.435 (inactive)	-2.76	-0.0332	-0.207 (inactive)	0.538	-2.11	-1.51 (inactive)	-0.553 (inactive)	-0.627 (inactive)
COCCOC(=O)N1C(=O)[C@@]2(c3ccccc31)[C@H](C(=O)N1CCN(c3ncccn3)CC1)[C@H]1C(=O)O[C@H](c3ccccc3)[C@H](c3ccccc3)N1[C@@H]2c1ccc(OCCO)cc1	0.0481	1.89 (inactive)	0.351 (inactive)	-1.04 (inactive)	2 (inactive)	2.64 (inactive)	0.0841 (inactive)	1.19 (inactive)	0.253	0.0924	0.707 (inactive)	0.791	-1.93	-0.387 (inactive)	0.065 (inactive)	0.182 (inactive)
COC(=O)[C@@]1(Cc2ccccc2)[C@H]2c3cc(C(=O)N4CCCC4)n(C[C@H](O)CO)c3C[C@H]2CN1C(=O)c1ccccc1	-0.476	1.08 (inactive)	-0.688 (inactive)	0.355 (inactive)	0.0818 (inactive)	0.267 (inactive)	-0.685 (inactive)	-0.299 (inactive)	-0.746	-0.099	0.484 (inactive)	-0.487	-1.02	-5.19 (inactive)	0.905 (inactive)	0.777 (inactive)
C[C@@H](OCc1ccccc1)C1NC(=O)[C@@]23C(=O)N[C@@H](Cc4ccccc4)C2[C@H](C)[C@@]2(C)O[C@H]2C3/C=C/C/C=C\CNC(=O)CNC1=O (some centres undefined)	-0.816	-0.303 (inactive)	-0.555 (inactive)	-0.402 (inactive)	0.662 (inactive)	-0.509 (inactive)	0.0899 (inactive)	-0.754 (inactive)	-0.724	-0.0351	-0.153 (inactive)	-0.796	-0.748	-7.11 (inactive)	0.631 (inactive)	0.734 (inactive)
CON(C)C(=O)C=C1C[C@@H](c2cccc(Cl)c2)O[C@@H](c2cccc(Cl)c2)O1	0.485	-0.283 (inactive)	0.0896 (inactive)	-0.558 (inactive)	-0.184 (inactive)	1.21 (inactive)	-0.471 (inactive)	0.134 (inactive)	0.515	-0.0827	2.75 (inactive)	0.454	-2	-3.48 (inactive)	-0.0938 (inactive)	-0.0296 (inactive)
O=C1C2C=CC(C(O)c3cc(C(F)(F)F)cc(C(F)(F)F)c3)N(Nc3ccc([N+](=O)[O-])cc3)C2C(=O)N1c1ccccc1 (centres undefined)	-0.566	0.55 (inactive)	-0.683 (inactive)	0.665 (inactive)	1.07 (inactive)	0.565 (inactive)	-2.26 (inactive)	-1.25 (inactive)	-2.18	0.29	0.131 (inactive)	0.802	-0.945	-3.06 (inactive)	-0.198 (inactive)	-0.331 (inactive)
COC(=O)c1c(CC[C@@H](CO)NC(=O)N[C@H](Cn2cc(-c3ccccc3C)nn2)C(C)C)oc(C(C)=O)c1C(=O)OC	-0.329	-0.723 (inactive)	0.173 (inactive)	-3.09 (inactive)	0.574 (inactive)	-0.489 (inactive)	0.173 (inactive)	-0.488 (inactive)	-0.371	0.211	-0.0077 (inactive)	-0.0163	-1.85	-0.127 (inactive)	1.16 (inactive)	0.823 (inactive)
CC(C)(C)OC(=O)CC[C@]1(C(=O)N2CCOCC2)N=C(c2ccc(OCCCO)cc2)O[C@H]1c1ccccc1	-0.149	-0.243 (inactive)	-1.56 (inactive)	-0.127 (inactive)	-0.537 (inactive)	-0.294 (inactive)	0.301 (inactive)	0.553 (inactive)	0.48	0.0003	-0.0263 (inactive)	0.689	-0.29	-5.96 (inactive)	-0.443 (inactive)	-0.494 (inactive)
